Experimental findings from PubChem BioAssay (NCI) are described below.

Where “and” joins values, the source holds several entries; their conditions need not be identical. Equal values may be shown once. This is part of a sample that, as a whole, favours compounds with a hit. Of some 79,000 tested, about 15% had one in any assay. Unmarked numbers belong to inactive results. Calls of active or inactive are those of the source. No stated cut-off is given here; in the data, active means growth inhibition above about 70%; inactive means the rest.

The nature of this test: NCI Yeast Anticancer Drug Screen. Data for the cln2 rad14 strain (AID 165).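 Further: 0% = growth equal to vehicle treated cultures.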 Particulars: S. cerevisiae cln2 rad14 strain, hits give high values. The procedure:
Growth inhibition of yeast strains with defined genetic alterations is measured as a screen for potential anti-cancer activity. Selected strains with alterations in DNA damage repair or cell cycle control were exposed to compounds and growth inhibition was measured relative to vehicle treated controls. The strain used in this assay is cln2 rad14

Where [1] appears, read: at 5.0 µM (retest, dose inferred, filed as 0.5).
Where [2] appears, read: at 50.0 µM (retest, dose inferred, filed as 5.0).

Consider `NC(=Nc1nc(-c2ccccn2)cc2ccccc12)c1ccccn1`, for which the growth inhibition runs as follows: under setting [1], 60%; under setting [2], 71% (active); (at 50.0 µM) 68.6%.

Turning to `N=C(N)Sc1cccc[n+]1[O-]`, the growth inhibition under setting [1] was 98% (active), the growth inhibition under setting [2] is 98% (active) and the growth inhibition (at 50.0 µM) is 97.4% (active).

For the compound `CCCCCCCCCCCCCCCCCC1=NCCCN1CCO`, the growth inhibition was 9% under setting [1], 5% under setting [2] and -41.6% (at 50.0 µM).

With `OC(Cc1cc(CC(O)(C(F)(F)F)C(F)(F)F)nc(CC(O)(C(F)(F)F)C(F)(F)F)c1)(C(F)(F)F)C(F)(F)F`, the growth inhibition reads like this: under setting [1], 29%; under setting [2], 100% (active); (at 50.0 µM) 97.8% (active).

Take `O=C(NOC(=O)c1ccccc1)c1ccccc1`: the growth inhibition runs as follows: under setting [1], 31%; under setting [2], 99% (active); (at 50.0 µM) 99.3% (active).

Turning to `CC(=O)Oc1ccc(OC(C)=O)c2c1CC=CC2`, the growth inhibition reads like this: under setting [1], 0%; under setting [2], 11%.

Consider `CN1CCC(c2ccccc2)(c2ccccc2)C(=O)C1`, for which the growth inhibition is, setting by setting: under setting [1], 15%; under setting [2], 69%; (at 50.0 µM) 74.3% (active).

`CCCCCCCCCCCCCCCCSC(=NCC)NCC`: the growth inhibition is, setting by setting: under setting [1], 23%; under setting [2], 99% (active); (at 50.0 µM) 98.3% (active).

As for `NC1=C(Br)C(=O)c2ncccc2C1=O`, the growth inhibition was 18% under setting [1], 90% (active) under setting [2] and 90% (active) (at 50.0 µM).

Regarding `O=C(Cc1nc2cc(Cl)c(Cl)cc2nc1CC(=O)c1ccccc1)c1ccccc1`, the growth inhibition reads like this: under setting [1], 7%; under setting [2], 74% (active); (at 50.0 µM) 94.8% (active).

Take `CC(=O)c1ccc2c(c1)CCc1ccccc1-2`: the growth inhibition is 2% under setting [1], 8% under setting [2] and 52.5% (at 50.0 µM).

In the case of `S=c1sc2ccccc2n1CCNc1ccccc1`, the growth inhibition runs as follows: under setting [1], 7%; under setting [2], 25%.

As for `CCC(CC)(c1ccccc1)C(O)c1ccccc1` (stereo not given), the growth inhibition was 7% under setting [1] and 95% (active) under setting [2].

In the case of `COCc1c(C#N)c(Cl)nc(C)c1[N+](=O)[O-]`, the growth inhibition was 2% under setting [1] and 94% (active) under setting [2].

As to `Oc1ccc[n+](Cc2ccccc2)c1`, where the note is “at 50.0 µM”, the growth inhibition was 7.35% and 24.6%.

In the case of `CC(C)(CO)C(O)C(=O)NCCS(=O)(=O)O` (stereo not given), the growth inhibition (at 50.0 µM) was -14% and -11.9%.
